From PubChem BioAssay (NCI)
Compounds without any hit were thinned out: in the full panel of roughly 83,000, 20% have a hit.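 For each line, cells grew in 96-well plates with the test compound present at a single concentration for 48 hours.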 Active and inactive are the calls of the source. The calls were made as follows: active = growth percent below 10; inactive = the rest.

Experiments:
Experiment in all cases: NCI-60 one-dose screen, 48 h (100 = growth as untreated, 0 = no growth, -100 = all killed)
Details in all cases: 10 µM
SK-MEL-2 melanoma = tested on: SK-MEL-2 melanoma
EKVX NSCLC = tested on: EKVX NSCLC
UO-31 renal = tested on: UO-31 renal
TK-10 renal = tested on: TK-10 renal
ACHN renal = tested on: ACHN renal
CAKI-1 renal = tested on: CAKI-1 renal
A498 renal = tested on: A498 renal
CCRF-CEM leukemia = tested on: CCRF-CEM leukemia
MOLT-4 leukemia = tested on: MOLT-4 leukemia
SR leukemia = tested on: SR leukemia
RPMI-8226 leukemia = tested on: RPMI-8226 leukemia
OVCAR-8 ovarian = tested on: OVCAR-8 ovarian
OVCAR-5 ovarian = tested on: OVCAR-5 ovarian
OVCAR-4 ovarian = tested on: OVCAR-4 ovarian
SK-OV-3 ovarian = tested on: SK-OV-3 ovarian
OVCAR-3 ovarian = tested on: OVCAR-3 ovarian
HS 578T breast = tested on: HS 578T breast
NCI/ADR-RES ovarian = tested on: NCI/ADR-RES ovarian
IGROV1 ovarian = tested on: IGROV1 ovarian
SN12C renal = tested on: SN12C renal

Measured: growth

O=[N+]([O-])c1ccc2ncccc2c1Cl
inactive: SK-MEL-2 melanoma 77.4% | EKVX NSCLC 119% | UO-31 renal 30.2% | TK-10 renal 66.7% | ACHN renal 56.2% | CAKI-1 renal 32% | A498 renal 100% | CCRF-CEM leukemia 12.3% | MOLT-4 leukemia 30% | RPMI-8226 leukemia 38.7% | OVCAR-8 ovarian 18.6% | OVCAR-5 ovarian 85.3% | OVCAR-4 ovarian 90.2% | SK-OV-3 ovarian 63.6% | OVCAR-3 ovarian 40.7% | HS 578T breast 67% | NCI/ADR-RES ovarian 29.2%
active: SR leukemia 7.28%

O=c1c(Br)ccc(Br)cc1Br
inactive: EKVX NSCLC 99.1% | A498 renal 93% | SK-OV-3 ovarian 112% | HS 578T breast 43.4%
active: SK-MEL-2 melanoma -73.3% | TK-10 renal -44.5% | ACHN renal -79.1% | CAKI-1 renal -81.3% | CCRF-CEM leukemia -41.4% | MOLT-4 leukemia -36.8% | RPMI-8226 leukemia -51.2% | OVCAR-5 ovarian 4.49% | OVCAR-4 ovarian -92.8% | OVCAR-3 ovarian -94.8% | NCI/ADR-RES ovarian -15.3%

COc1ccc(C2=Cn3c(CCC(=O)c4nc5ccccc5[nH]4)nnc3SC2)cc1
inactive: SK-MEL-2 melanoma 106% | EKVX NSCLC 90.3% | UO-31 renal 82% | TK-10 renal 125% | ACHN renal 110% | CAKI-1 renal 96.9% | A498 renal 58% | MOLT-4 leukemia 43.2% | SR leukemia 18.9% | RPMI-8226 leukemia 61.7% | OVCAR-8 ovarian 120% | OVCAR-5 ovarian 116% | SK-OV-3 ovarian 120% | IGROV1 ovarian 91.6% | HS 578T breast 92.8% | NCI/ADR-RES ovarian 105%

Cn1cnc([N+](=O)[O-])c1/C=C1\Oc2ccc(Br)cc2C1=O
active: CCRF-CEM leukemia 2.63% | RPMI-8226 leukemia 4.16%
inactive: SK-MEL-2 melanoma 83.1% | SN12C renal 98.6% | UO-31 renal 67.6% | TK-10 renal 99.7% | ACHN renal 68.8% | CAKI-1 renal 87.3% | A498 renal 100% | MOLT-4 leukemia 60.2% | SR leukemia 33.9% | OVCAR-8 ovarian 77.8% | OVCAR-5 ovarian 105% | OVCAR-4 ovarian 103% | SK-OV-3 ovarian 89.9% | IGROV1 ovarian 87.1% | HS 578T breast 103% | NCI/ADR-RES ovarian 101%

O=C1CC(SC(=S)C2CCCC2=O)C(=O)N1 (centres undefined)
inactive: SK-MEL-2 melanoma 96.9% | SN12C renal 99.3% | UO-31 renal 92.3% | TK-10 renal 108% | ACHN renal 103% | CAKI-1 renal 102% | A498 renal 100% | CCRF-CEM leukemia 101% | MOLT-4 leukemia 96.5% | SR leukemia 89.9% | RPMI-8226 leukemia 100% | OVCAR-8 ovarian 96.3% | OVCAR-5 ovarian 109% | OVCAR-4 ovarian 106% | SK-OV-3 ovarian 105% | OVCAR-3 ovarian 109% | HS 578T breast 104% | NCI/ADR-RES ovarian 104%

O=[N+]([O-])c1ccc(/C(=C/c2ccccc2)[n+]2ccccc2)cc1
inactive: SK-MEL-2 melanoma 125% | SN12C renal 101% | UO-31 renal 100% | TK-10 renal 114% | ACHN renal 107% | CAKI-1 renal 111% | A498 renal 101% | CCRF-CEM leukemia 89.9% | MOLT-4 leukemia 105% | SR leukemia 102% | RPMI-8226 leukemia 98.3% | OVCAR-8 ovarian 97% | OVCAR-5 ovarian 98% | OVCAR-4 ovarian 100% | SK-OV-3 ovarian 119% | IGROV1 ovarian 109% | OVCAR-3 ovarian 127% | NCI/ADR-RES ovarian 116%

COc1cccc2ccc(CC(O)(c3ccccc3)c3ccccc3)nc12
inactive: SK-MEL-2 melanoma 85.1% | SN12C renal 93.8% | UO-31 renal 59.8% | TK-10 renal 128% | ACHN renal 84.3% | CAKI-1 renal 87.2% | A498 renal 102% | CCRF-CEM leukemia 95.7% | MOLT-4 leukemia 88.6% | SR leukemia 82.3% | RPMI-8226 leukemia 90.7% | OVCAR-8 ovarian 91.5% | OVCAR-5 ovarian 115% | OVCAR-4 ovarian 51.2% | SK-OV-3 ovarian 93.3% | OVCAR-3 ovarian 80.3% | HS 578T breast 103% | NCI/ADR-RES ovarian 94.4%

CCN(CC)CCCC(C)Nc1c2ccc(Cl)cc2nc2ccc(OC)cc12 (centres undefined)
active: CAKI-1 renal 1.55% | SR leukemia 0.997% | RPMI-8226 leukemia -6.19% | OVCAR-4 ovarian -7.7%
inactive: SK-MEL-2 melanoma 57.6% | EKVX NSCLC 49% | TK-10 renal 23.9% | ACHN renal 14.2% | A498 renal 74% | CCRF-CEM leukemia 39.4% | MOLT-4 leukemia 15.5% | OVCAR-8 ovarian 16.6% | SK-OV-3 ovarian 39.3% | OVCAR-3 ovarian 31% | HS 578T breast 57.4% | NCI/ADR-RES ovarian 31.9%

O=C(CC(CC(=O)c1ccccc1)c1ccccc1O)c1ccccc1
inactive: SK-MEL-2 melanoma 91.3% | EKVX NSCLC 95% | UO-31 renal 78.4% | TK-10 renal 98.6% | ACHN renal 99.3% | A498 renal 97.5% | MOLT-4 leukemia 105% | SR leukemia 92.9% | RPMI-8226 leukemia 85.2% | OVCAR-8 ovarian 95.9% | OVCAR-5 ovarian 96.9% | OVCAR-4 ovarian 91.2% | SK-OV-3 ovarian 94.5% | IGROV1 ovarian 101% | OVCAR-3 ovarian 94.3% | HS 578T breast 86.6% | NCI/ADR-RES ovarian 92.1%
